The first experiment deals with CBL. Description: pooled miR-30 sensor sort-seq; sequence = guide strand. The settings on record: shRNA.
The sequence AAATTCTCCATAAACACCCTAA had a sensor-assay potency score (higher = more potent) of -0.0479.

TGTTGTAGGATCACCATCCAGA: the sensor-assay potency score (higher = more potent) stood at 0.05.

TCACCATCCAGAGACAACCAGC came in with a sensor-assay potency score (higher = more potent) of -1.24.

TTCAGAGTTGATTCTCCGCGGG: the sensor-assay potency score (higher = more potent) was -0.689.

On to ATGCACTTCATGTAGAGCCTGT, for which the sensor-assay potency score (higher = more potent) was found to be 0.672.

In turn, TTTGTGAATGAATTTCTGGAGC registered a sensor-assay potency score (higher = more potent) of -0.665.

In turn, TTACATAGTTGGAATGTGGAGC showed a sensor-assay potency score (higher = more potent) of 0.417.

Consider TTTATTGTGAGGGATTGTCTGG, for which the sensor-assay potency score (higher = more potent) is -0.649.

Consider TTTCTTCATCAAATTCTCCATA, for which the sensor-assay potency score (higher = more potent) was -0.795.

In turn, TTGGGTTCTGACACAACCGCAC yielded a sensor-assay potency score (higher = more potent) of 0.227.

In the case of TTCCTGAGCAAAGAGGACCAGG, the sensor-assay potency score (higher = more potent) is -0.903.

With TTTGGGTTCTGACACAACCGCA, the sensor-assay potency score (higher = more potent) is -1.29.

Sequence TTGAGGGAACACATACTCGCTG displayed a sensor-assay potency score (higher = more potent) of -0.612.

Regarding TATCTGAGAGAGTTCGGCGGGC, the sensor-assay potency score (higher = more potent) is -0.0196.

Regarding ATACGTACAGCTATCAATCTGC, the sensor-assay potency score (higher = more potent) was 0.514.

The next experiment deals with CBR1. Described as above. Particulars: shRNA.
TTCAGGAGGATCTTGTCCCCTT: the sensor-assay potency score (higher = more potent) is -0.643.

For AATTCTGTGCACACATCTCGGG, the sensor-assay potency score (higher = more potent) is -0.452.

The sequence TTAGTAGTACATTAGTGAGTGC yielded a sensor-assay potency score (higher = more potent) of -0.244.

Take TTGTTTTCATCGTCACTTCAGC: the sensor-assay potency score (higher = more potent) is -0.315.

Take TATGACATTGTAAATGCCCTTT: the sensor-assay potency score (higher = more potent) was -0.242.

Turning to TATTAGAGGGAGTAATTCTGTG, the sensor-assay potency score (higher = more potent) is -0.602.

Consider TTTGTTTTCATCGTCACTTCAG, for which the sensor-assay potency score (higher = more potent) was 0.571.

Turning to TCTCTGAAACAAATTGTCCATG, the sensor-assay potency score (higher = more potent) is -1.29.

TTCAGCTTGAATATGAAAGGGT: the sensor-assay potency score (higher = more potent) was determined as 0.264.

TTATTAGAGGGAGTAATTCTGT showed a sensor-assay potency score (higher = more potent) of -0.254.

Sequence TAGTACATTAGTGAGTGCTAAT yielded a sensor-assay potency score (higher = more potent) of -1.35.

TCAGTGATGGTCTCACTGCGGA registered a sensor-assay potency score (higher = more potent) of -1.01.

Sequence TCTGTGCACACATCTCGGGTAC came in with a sensor-assay potency score (higher = more potent) of -0.133.

For the sequence ATCGTCGATGTCCAGCTGGTGG, the sensor-assay potency score (higher = more potent) is -1.35.

Consider TAAGAGATCATTTTTTTTCTTA, for which the sensor-assay potency score (higher = more potent) was found to be 0.534.

Turning to TTGAATATGAAAGGGTGTGGGA, the sensor-assay potency score (higher = more potent) was determined as 0.163.

Take TTCTGTGCACACATCTCGGGTA: the sensor-assay potency score (higher = more potent) stood at 0.677.

The sequence TTTTCATCGTCACTTCAGCTTG gave a sensor-assay potency score (higher = more potent) of -0.702.

In turn, TTCTCTGAAACAAATTGTCCAT displayed a sensor-assay potency score (higher = more potent) of -0.572.

As to ATTCTGTGCACACATCTCGGGT, the sensor-assay potency score (higher = more potent) was -0.951.

The sequence TAATTCTGTGCACACATCTCGG had a sensor-assay potency score (higher = more potent) of -0.638.

Turning to TTACGTAGTCAACTGAGTGCGT, the sensor-assay potency score (higher = more potent) turned out to be 0.669.

Consider TCATCGTCACTTCAGCTTGAAT, for which the sensor-assay potency score (higher = more potent) is -1.32.

TCAATTAGTAGTACATTAGTGA displayed a sensor-assay potency score (higher = more potent) of 0.828.
Also: reference of the scale not given here.
